Results on ten compounds are retold here after ChEMBL document CHEMBL3988442, “University of Dundee, Small-Polar-MMV Screening Library” (2021).

For some assays here: Entries with a potency or affinity are not part of this list.

What all share (set-up): scale not given: direction of the effect not stated beside the values
For experiment [1], the target named is Protein translocase subunit SecA (Escherichia coli (strain K12)) (UniProt P10408). Description: Assay to Identify E. coli SecA ATPase Inhibitors. The format is functional. To be noted: 30 µM.
In experiment [2] the target is T1, Ubiquitin-activating enzyme e1, putative (Leishmania donovani (strain BPK282A1)) (UniProt E9BSI1).
T1 sequence (whole entry): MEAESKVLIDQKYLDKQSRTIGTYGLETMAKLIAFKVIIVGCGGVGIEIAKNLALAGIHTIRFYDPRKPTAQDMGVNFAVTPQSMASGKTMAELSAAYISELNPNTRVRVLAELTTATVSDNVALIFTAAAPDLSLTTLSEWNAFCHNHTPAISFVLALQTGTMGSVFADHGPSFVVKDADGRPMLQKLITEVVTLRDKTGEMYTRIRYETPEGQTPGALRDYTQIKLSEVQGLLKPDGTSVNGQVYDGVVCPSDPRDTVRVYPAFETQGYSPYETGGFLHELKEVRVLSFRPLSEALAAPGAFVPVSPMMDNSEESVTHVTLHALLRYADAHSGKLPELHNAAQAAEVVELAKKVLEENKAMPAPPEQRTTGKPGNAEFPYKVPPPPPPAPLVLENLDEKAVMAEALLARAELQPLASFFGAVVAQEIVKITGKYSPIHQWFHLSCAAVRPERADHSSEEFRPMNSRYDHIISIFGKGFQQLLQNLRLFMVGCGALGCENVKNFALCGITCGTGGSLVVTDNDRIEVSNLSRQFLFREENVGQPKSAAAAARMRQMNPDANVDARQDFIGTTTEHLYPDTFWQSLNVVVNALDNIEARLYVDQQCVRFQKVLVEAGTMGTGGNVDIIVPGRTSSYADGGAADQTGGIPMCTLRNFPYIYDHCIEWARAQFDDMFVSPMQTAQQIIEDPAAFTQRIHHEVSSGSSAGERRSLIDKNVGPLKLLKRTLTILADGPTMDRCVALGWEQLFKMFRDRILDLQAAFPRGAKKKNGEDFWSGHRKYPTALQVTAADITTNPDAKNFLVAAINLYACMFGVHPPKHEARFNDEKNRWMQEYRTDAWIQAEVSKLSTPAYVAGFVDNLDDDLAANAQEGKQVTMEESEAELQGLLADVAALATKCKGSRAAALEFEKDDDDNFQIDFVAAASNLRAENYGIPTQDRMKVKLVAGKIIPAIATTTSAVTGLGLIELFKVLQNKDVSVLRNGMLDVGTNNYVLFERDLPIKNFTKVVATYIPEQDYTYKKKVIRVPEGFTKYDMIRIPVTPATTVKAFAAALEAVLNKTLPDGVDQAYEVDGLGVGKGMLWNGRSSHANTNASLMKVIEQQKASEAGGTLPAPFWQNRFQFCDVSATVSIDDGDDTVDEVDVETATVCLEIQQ
Description: Leishmania donovani Ubiquitin Activating Enzyme (LdE1). The format is functional. Particulars: 30 µM.

Experiment [3] deals with AMP-activated protein kinase, AMPK (Homo sapiens) (UniProt P54646+O43741+P54619+Q9UGJ0+Q9Y478+Q13131+Q9UGI9). Description: AMP-dependent Kinase enzyme assay. An in vitro enzyme assay that detects ADP turnover that is directly proportional to AMPK activity. This uses naive AMPK that is activated during the assay with MK-8722. Type of experiment: functional. Particulars: 30 µM.

Experiment [4] deals with Sialic acid-binding Ig-like lectin 9 (Homo sapiens) (UniProt Q9Y336). Description: Hs-Siglec9 ALPHAscreen SOP 20170721. To be noted: 10 µM. On the technique in general: In Alpha technology, singlet oxygen from a donor bead excites a nearby acceptor bead.
The subject of another experiment is Trypanosoma cruzi. Kind of experiment: Trypanosoma cruzi phosphomannomutase and mannose-1-phosphate guanylyltransferase assay. The format is functional. Particulars: 10 µM.
The target in experiment [5] is T2, Arginase-2, mitochondrial (Homo sapiens) (UniProt P78540).
T2 sequence (whole entry): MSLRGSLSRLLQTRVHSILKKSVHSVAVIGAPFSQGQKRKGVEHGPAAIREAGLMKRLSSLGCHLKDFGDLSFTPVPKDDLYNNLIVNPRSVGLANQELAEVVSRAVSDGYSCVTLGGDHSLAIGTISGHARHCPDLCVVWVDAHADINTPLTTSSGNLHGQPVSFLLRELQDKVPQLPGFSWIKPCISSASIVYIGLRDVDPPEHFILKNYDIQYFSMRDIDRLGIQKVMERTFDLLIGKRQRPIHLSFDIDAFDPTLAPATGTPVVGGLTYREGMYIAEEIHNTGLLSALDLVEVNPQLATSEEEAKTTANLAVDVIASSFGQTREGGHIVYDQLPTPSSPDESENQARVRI
Description: in vitro enzyme assay to detect the production of urea directly proportional to the activity of Arginase II. Also: in the data most compounds retested in dose-response had high values. Type of experiment: functional. Particulars: 33.3 µM.

For experiment [6], the target named is T3, Proteasome subunit beta (Trypanosoma cruzi) (UniProt O96673).
T3 sequence (whole entry): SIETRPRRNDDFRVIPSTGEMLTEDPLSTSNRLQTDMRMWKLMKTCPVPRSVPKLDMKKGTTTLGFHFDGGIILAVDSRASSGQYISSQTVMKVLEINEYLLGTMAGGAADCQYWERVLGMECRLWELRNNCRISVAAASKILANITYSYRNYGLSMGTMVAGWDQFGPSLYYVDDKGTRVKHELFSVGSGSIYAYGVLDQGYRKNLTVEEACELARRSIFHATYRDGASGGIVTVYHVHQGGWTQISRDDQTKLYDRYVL
Kind of experiment: Trypanosoma cruzi proteasome chymotrypsin-like activity (TcProtChymo) assay. Also: in the data most compounds retested in dose-response had high values. Type of experiment: functional. Particulars: 9.37 µM.

The species entered for another experiment is Homo sapiens. Description: To identify inhibition of the IFN signalling (Jak-Stat) pathway via expression of an eGFP reporter gene under the control of an IFN-stimulated response element (ISRE) containing MxA promoter. The format is functional. To be noted: 30 µM.
Experiment [7] has as its target T4, Tyrosyl-tRNA synthetase, putative (Trypanosoma cruzi (strain CL Brener)) (UniProt Q4DSP6).
T4 sequence (whole entry): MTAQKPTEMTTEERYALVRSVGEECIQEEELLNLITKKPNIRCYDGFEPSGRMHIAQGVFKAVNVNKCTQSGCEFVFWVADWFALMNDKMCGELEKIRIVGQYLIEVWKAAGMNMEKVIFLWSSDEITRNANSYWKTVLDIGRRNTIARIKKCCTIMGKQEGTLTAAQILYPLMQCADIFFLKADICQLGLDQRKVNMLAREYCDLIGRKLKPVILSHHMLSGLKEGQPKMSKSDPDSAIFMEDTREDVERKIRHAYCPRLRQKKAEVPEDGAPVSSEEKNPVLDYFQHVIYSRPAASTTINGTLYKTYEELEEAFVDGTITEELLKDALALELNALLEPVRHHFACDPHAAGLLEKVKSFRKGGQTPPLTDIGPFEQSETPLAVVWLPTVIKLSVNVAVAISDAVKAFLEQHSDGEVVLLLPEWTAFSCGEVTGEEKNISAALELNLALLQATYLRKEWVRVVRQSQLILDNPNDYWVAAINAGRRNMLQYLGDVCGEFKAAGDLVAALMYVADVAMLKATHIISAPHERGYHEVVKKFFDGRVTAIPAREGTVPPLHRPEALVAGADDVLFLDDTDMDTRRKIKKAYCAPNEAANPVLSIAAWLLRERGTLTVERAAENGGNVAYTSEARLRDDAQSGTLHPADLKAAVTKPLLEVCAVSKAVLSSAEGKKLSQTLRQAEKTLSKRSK
Kind of experiment: Trypanosoma cruzi tyrosyl tRNA synthetase (TcYRS) _High Tyrosine SOP. Also: in the data most compounds retested in dose-response had high values. Type of experiment: functional. To be noted: 30 µM.

Experiment [8] deals with T4, Tyrosyl-tRNA synthetase, putative (Trypanosoma cruzi (strain CL Brener)). Kind of experiment: Trypanosoma cruzi tyrosyl tRNA synthetase (TcYRS) SOP. Particulars: 30 µM. Type of experiment: functional.
Experiment [9] has as its target Chromo domain-containing protein 1 (Saccharomyces cerevisiae (strain ATCC 204508 / S288c) (Baker's yeast)) (UniProt P32657). Description: ScCHD-1 Enzyme Inhibition Assay. Also: in the data most compounds retested in dose-response had high values. Type of experiment: functional. To be noted: 30 µM.

Sialic acid-binding Ig-like lectin 9 (Homo sapiens), sequence (Q9Y336 whole entry): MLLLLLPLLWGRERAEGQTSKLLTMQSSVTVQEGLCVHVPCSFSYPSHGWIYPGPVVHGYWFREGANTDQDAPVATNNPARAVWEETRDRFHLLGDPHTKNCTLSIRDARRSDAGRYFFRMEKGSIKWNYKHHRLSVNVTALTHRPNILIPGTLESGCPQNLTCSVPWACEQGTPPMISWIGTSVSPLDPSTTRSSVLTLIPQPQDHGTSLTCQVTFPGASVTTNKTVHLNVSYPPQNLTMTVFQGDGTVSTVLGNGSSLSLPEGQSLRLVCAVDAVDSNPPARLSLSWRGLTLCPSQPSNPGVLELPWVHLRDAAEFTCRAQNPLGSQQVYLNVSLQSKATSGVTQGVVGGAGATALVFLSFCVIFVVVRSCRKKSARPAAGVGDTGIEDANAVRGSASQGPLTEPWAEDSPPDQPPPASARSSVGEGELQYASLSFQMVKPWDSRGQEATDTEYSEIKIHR
Protein translocase subunit SecA (Escherichia coli (strain K12)), sequence (P10408 whole entry): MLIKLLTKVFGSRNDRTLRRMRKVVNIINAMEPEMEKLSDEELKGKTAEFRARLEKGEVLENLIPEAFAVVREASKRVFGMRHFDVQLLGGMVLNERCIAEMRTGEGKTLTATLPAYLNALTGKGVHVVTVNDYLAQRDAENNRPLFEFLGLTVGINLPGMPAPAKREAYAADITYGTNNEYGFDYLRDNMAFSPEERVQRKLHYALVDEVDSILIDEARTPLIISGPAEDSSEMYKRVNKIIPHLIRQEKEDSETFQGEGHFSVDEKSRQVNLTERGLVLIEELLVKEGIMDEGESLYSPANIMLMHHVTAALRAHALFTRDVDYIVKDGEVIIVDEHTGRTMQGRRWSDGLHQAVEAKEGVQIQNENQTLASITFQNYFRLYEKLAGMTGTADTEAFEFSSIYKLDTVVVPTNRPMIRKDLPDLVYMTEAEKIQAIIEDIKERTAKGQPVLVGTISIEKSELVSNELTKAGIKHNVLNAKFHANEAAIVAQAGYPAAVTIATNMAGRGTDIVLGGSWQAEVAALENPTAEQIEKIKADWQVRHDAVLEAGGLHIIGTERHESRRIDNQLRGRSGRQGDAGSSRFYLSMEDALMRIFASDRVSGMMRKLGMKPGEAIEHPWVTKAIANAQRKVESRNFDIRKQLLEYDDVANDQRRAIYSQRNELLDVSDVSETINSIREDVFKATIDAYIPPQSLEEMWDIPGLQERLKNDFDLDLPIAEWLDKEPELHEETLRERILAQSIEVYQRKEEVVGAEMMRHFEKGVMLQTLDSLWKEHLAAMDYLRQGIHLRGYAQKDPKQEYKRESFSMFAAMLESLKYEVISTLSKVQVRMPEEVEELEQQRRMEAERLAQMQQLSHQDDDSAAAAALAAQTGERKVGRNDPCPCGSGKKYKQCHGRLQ
Chromo domain-containing protein 1 (Saccharomyces cerevisiae (strain ATCC 204508 / S288c) (Baker's yeast)), sequence (P32657 whole entry, the tested form may be a part): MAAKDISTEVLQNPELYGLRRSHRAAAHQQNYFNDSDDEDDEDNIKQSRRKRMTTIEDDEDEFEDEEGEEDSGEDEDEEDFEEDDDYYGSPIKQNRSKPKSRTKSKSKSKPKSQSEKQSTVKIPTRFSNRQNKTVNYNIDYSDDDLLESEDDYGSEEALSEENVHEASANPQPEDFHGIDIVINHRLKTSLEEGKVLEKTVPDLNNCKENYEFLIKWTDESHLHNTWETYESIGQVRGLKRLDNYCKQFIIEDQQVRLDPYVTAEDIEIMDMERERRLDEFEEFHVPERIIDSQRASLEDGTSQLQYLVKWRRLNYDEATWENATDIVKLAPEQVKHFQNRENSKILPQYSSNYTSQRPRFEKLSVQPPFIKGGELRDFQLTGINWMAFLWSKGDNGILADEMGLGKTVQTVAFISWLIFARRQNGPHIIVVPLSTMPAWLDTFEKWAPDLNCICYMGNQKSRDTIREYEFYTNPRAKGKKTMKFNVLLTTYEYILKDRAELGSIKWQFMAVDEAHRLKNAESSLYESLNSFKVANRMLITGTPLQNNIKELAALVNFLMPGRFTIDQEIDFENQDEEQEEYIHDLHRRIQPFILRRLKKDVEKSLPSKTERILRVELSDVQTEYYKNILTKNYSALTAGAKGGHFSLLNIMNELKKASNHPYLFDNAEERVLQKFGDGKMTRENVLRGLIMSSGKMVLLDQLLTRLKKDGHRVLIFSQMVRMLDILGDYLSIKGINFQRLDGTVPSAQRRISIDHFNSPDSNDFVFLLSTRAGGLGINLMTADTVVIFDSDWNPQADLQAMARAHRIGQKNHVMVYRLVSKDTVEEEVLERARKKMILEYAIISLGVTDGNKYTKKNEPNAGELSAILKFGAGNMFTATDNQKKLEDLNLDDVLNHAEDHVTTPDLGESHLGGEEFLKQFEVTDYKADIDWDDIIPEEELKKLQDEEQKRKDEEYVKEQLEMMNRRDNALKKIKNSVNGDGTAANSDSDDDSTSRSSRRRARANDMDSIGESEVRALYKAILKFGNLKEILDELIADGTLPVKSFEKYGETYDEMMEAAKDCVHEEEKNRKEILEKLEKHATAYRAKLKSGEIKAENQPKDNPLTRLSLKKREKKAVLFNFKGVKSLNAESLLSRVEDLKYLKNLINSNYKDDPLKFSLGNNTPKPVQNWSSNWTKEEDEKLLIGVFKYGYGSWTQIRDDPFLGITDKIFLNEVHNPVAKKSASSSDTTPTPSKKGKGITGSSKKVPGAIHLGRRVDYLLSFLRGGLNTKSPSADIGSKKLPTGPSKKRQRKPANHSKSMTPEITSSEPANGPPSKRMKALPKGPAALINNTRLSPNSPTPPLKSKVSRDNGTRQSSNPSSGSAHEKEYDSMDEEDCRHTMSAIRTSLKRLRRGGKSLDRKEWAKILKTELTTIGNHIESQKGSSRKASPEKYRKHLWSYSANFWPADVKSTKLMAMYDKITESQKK

With `CNc1nc(C(=O)N2CCCC(c3nccn3CC3CCC3)C2)cs1` (stereo not given), the Percent Effect in [1] is -5.42%; in [2], 8.22%; in experiment [3] it was -0.395%; in experiment [4], -0.171%; with Trypanosoma cruzi, 1.96%; in experiment [5] it was 0.455%. Further, the Percent Effect in experiment [6] was 7.81%; in the experiment filed under Homo sapiens, 0.132%; in experiment [7], 6.45%; in [8], -22.5%; in experiment [9], -6.79%.
Regarding `O=C(NCc1cnc2n1CCN(CC1CC1)CC2)C1CCC1`, the Percent Effect in experiment [1] was -2.75%; in experiment [2], 13.5%; in experiment [3], -7.3%; in experiment [4], 21.4%; with Trypanosoma cruzi, 4.79%; in [5], 18.1%. Moreover, the Percent Effect in experiment [6] is 7.47%; in the experiment listed under Homo sapiens it was -8.45%; in experiment [7] it was 6.45%; in experiment [8], 16.1%; in experiment [9], -4.7%.
As for `COCCO[C@@H]1CCN(C(=O)c2ccc(C)o2)[C@@H]1Cc1cccnc1`, the Percent Effect in [1] is -5.36%; in experiment [2] it was 0%; in experiment [3], 9.87%; in [4], -4.82%; in the experiment on Trypanosoma cruzi it was -3.91%; in experiment [5] it was 4.17%. Also, the Percent Effect in [6] is 8.03%; in the experiment filed under Homo sapiens, 2.29%; in [7], 5.94%; in experiment [8], 8.54%; in experiment [9], -1.12%.
On to `CC(C#N)CSc1ccccc1NCC(=O)Nc1ccc(F)cc1` (stereo not given), for which the Percent Effect in experiment [1] was -7.84%; in experiment [2], -5.48%; in experiment [3], 17.1%; in experiment [4], -9.84%; in the experiment with Trypanosoma cruzi, -3.33%; in experiment [5], 1.82%. Further, the Percent Effect in experiment [6] was 6.39%; in the experiment listed under Homo sapiens it was 3.15%; in experiment [7], -8.6%; in [8], -10%; in experiment [9], -0.597%.
As to `CCOCCCNc1nc(O)cc(C2CC(=O)N(C)C2)n1` (stereo not given), the Percent Effect is -3.32% in experiment [1]; 6.76% in experiment [2]; -1.4% in experiment [3]; 1.36% in experiment [4]; 3.95% in the experiment with Trypanosoma cruzi; -4.41% in experiment [5]. In addition, the Percent Effect in experiment [6] is 9.83%; in the experiment listed under Homo sapiens it was -10.5%; in experiment [7], 1.07%; in experiment [8] it was 9.09%; in experiment [9], -25.9%.
`CN(Cc1ccc(F)cc1)C(=O)Cn1nc(-c2ccc(F)cc2)oc1=O`: the Percent Effect in experiment [1] was -0.937%; in experiment [2], 2.63%; in experiment [3], 0.873%; in [4], -13.2%; in the experiment on Trypanosoma cruzi it was -7.3%; in experiment [5], 11.8%. The Percent Effect in experiment [6] is 15.4%; in the experiment filed under Homo sapiens it was 14.9%; in [7], -7.45%; in experiment [8] it was -2.6%; in experiment [9], -7.96%.
Take `CC(C)Sc1nnc(CCNC(=O)OC(C)(C)C)o1`: the Percent Effect in experiment [1] was 1.34%; in experiment [2], 4%; in experiment [3] it was -0.0572%; in experiment [4], 0.92%; in the experiment on Trypanosoma cruzi it was -8.45%; in experiment [5] it was 0.176%. The Percent Effect in [6] is 12.2%; in the experiment listed under Homo sapiens it was 32.6%; in experiment [7], -2.12%; in experiment [8], -12.8%; in experiment [9], -10.5%.
For `COc1ccc(C(=O)N(Cc2cnn(C)c2)C(C)C)cc1Br`, the Percent Effect in experiment [1] is -4.7%; in experiment [2] it was 0%; in experiment [3] it was -7.42%; in [4], 8.74%; with Trypanosoma cruzi it was 6.44%; in experiment [5], -2.52%. Also, the Percent Effect in experiment [6] is -1.61%; in the experiment filed under Homo sapiens it was -4.21%; in experiment [7] it was 2.46%; in [8], 11.1%; in experiment [9], -4.6%.
For the compound `O=C1[C@H]2CC[C@H](CN(S(=O)(=O)c3ccccc3)C2)N1Cc1cscn1`, the Percent Effect in [1] is -9.05%; in experiment [2] it was 5.48%; in [3], 3.4%; in experiment [4] it was -0.832%; in the experiment on Trypanosoma cruzi, -1.59%; in [5] it was -2.4%. Also, the Percent Effect was -4.02% in experiment [6]; 27.2% in the experiment listed under Homo sapiens; -1.04% in [7]; -1.24% in experiment [8]; 2.37% in experiment [9].
On to `CCn1nc(CC(C)C)cc1C(=O)NCCCOC`, for which the Percent Effect in [1] is -2.12%; in experiment [2], 6.94%; in [3] it was 0.357%; in experiment [4] it was 4.91%; in the experiment on Trypanosoma cruzi, 0.291%; in experiment [5], 4.86%. Further, the Percent Effect in experiment [6] is 15.8%; in the experiment filed under Homo sapiens, 3.12%; in [7], 5.26%; in experiment [8], 7.69%; in experiment [9], 0.96%.
